For four molecules, composite z-score and z-score results are on record in PubChem BioAssay.

In test [1] the test system is Wnt5a (protein binding on small-molecule microarray). The test can be described thus: Wnt5a binders on small-molecule microarray, primary screen, biophysical, 635/667 nm fluorescence (AID 1142).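 Note: fluorescence read at 667 nm with signal to noise per printed feature.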 Conditions: 635 nm fluorescence, higher = more signal.
Test [2] in a line: cell viability in Huh7 cells, primary screen, cytotoxicity control for HCV replication inhibitor project, CellTiter-Glo luminescence, basal, 48 h (AID 1143).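 Note: Huh7 hepatoma cells carrying a hepatitis C replication reporter with no stimulus; test concentration not given here.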 The note with it: Huh7 HCV replicon, higher = more signal, called active from +8 up or from −8 down.
Test [3] can be described thus: P. aeruginosa biofilm formation inhibitors, primary screen, PAO1 strain, BacTiter-Glo luminescence, LB-PBS (AID 1144). Conditions: 12 h, higher = more signal.
The nature of test [4]: CREB reporter modulators without forskolin, primary screen, cell-based, PC12, CRE-LacZ reporter, unstimulated (AID 1145). Conditions: no forskolin, luminescence, 4.5 h, higher = more signal, called active from +8 up or from −8 down.
A short description of test [5]: CREB reporter modulators under forskolin, primary screen, cell-based, PC12, CRE-LacZ reporter, forskolin-stimulated (AID 1146).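 Note: PC12 cells with 6xCRE LacZ reporter stimulated by forskolin 10 µM; beta-galactosidase reporter signal reflecting CREB driven transcription.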 The note with it: luminescence, 4.5 h, higher = more signal, called active from +8 up or from −8 down.
Test [6] deals with Streptavidin (Streptomyces avidinii) (UniProt P22629). Description: streptavidin binders on small-molecule microarray, primary screen, artefact control for SMM compound annotation, biophysical, 635/667 nm fluorescence (AID 1147).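 Note: signal reflects streptavidin binding to arrayed compounds as a control protein.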 The note with it: streptavidin binding, higher = more signal.
Sequence of Streptavidin (Streptomyces avidinii) (P22629 whole entry, looked up): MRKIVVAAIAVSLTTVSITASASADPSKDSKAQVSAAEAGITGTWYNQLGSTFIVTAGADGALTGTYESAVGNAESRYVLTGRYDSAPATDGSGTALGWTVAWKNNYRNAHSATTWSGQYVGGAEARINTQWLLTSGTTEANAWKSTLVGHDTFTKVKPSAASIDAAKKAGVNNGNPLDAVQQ
Test [7] in a line: small-molecule binders of probe aInhba, primary screen, biochemical, small-molecule microarray, 635/667 nm fluorescence (AID 1148).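 Note: score merges 667nm spot fluorescence with signal-to-noise for antibody binding to printed compounds.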 Conditions: higher = more signal.
For test [8], the target named is Torsin-1A (Homo sapiens) (UniProt O14656). Description: torsin A binders from cell lysate, primary screen, small-molecule microarray, wild-type, 635/667 nm (AID 1149). The note with it: COS7 hTOR1A-WT lysate, 635 nm fluorescence, higher = more signal.
Sequence of Torsin-1A (Homo sapiens) (O14656 whole entry, looked up): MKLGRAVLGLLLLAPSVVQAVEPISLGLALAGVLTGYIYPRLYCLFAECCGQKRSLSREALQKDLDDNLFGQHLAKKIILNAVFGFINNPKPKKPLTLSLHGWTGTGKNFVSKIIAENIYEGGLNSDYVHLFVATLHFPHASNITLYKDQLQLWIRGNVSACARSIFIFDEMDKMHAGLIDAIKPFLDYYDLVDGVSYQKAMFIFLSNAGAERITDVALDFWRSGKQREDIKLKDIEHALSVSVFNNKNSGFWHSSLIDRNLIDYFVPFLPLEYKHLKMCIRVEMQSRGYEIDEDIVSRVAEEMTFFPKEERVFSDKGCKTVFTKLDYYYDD
Test [9] shares this target. Description: small-molecule binders of mutant TOR1A in lysate, primary screen, cell lysate, small-molecule microarray, COS7 lysate, 635/667 nm fluorescence (AID 1150).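 Note: score pools 667 nm emission and signal to noise measuring lysate protein binding.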 Conditions: COS7 hTOR1A mutant lysate, 635 nm fluorescence, higher = more signal.
Test [10] deals with Sonic hedgehog protein (Shh). The test can be described thus: small-molecule binders of Shh protein, primary screen, biochemical, small-molecule microarray, 635/667 nm fluorescence (AID 1151).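 Note: Shh protein binding to compounds spotted on small-molecule microarray slides; score combines spot fluorescence intensity with signal-to-noise across triplicate slides.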 Conditions: small-molecule microarray binding, 635 nm fluorescence; higher = more signal.
Test [11] can be described thus: E. coli DRC41 culture turbidity changes, primary screen, E. coli filamentation inducer project, strain DRC41, OD650, 48 h (AID 1152).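 Note: E. coli MC1000 strain DRC41 lacking acrAB efflux pump and sulA.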 Conditions: E. coli DRC41 (acrAB sulA), higher = more signal, called active from +8 up or from −8 down.
Test [12] in a line: small-molecule binders of probe aLefty1, primary screen, biochemical, small-molecule microarray, 635/667 nm fluorescence (AID 1153).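 Note: score merges spot fluorescence with signal-to-noise ratio from the scanned slide images.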 Conditions: higher = more signal.
The nature of test [13]: PSAC antagonists in infected red cells, primary screen, cell-based, P. falciparum Indochina, OD700, 1 h (AID 1154). Conditions: P. falciparum Indochina infected RBC osmotic lysis, higher = more signal, called active from +8 up or from −8 down.
Test [14] is described as follows: PSAC antagonists in infected red cells, primary screen, cell-based, P. falciparum Indochina, OD700, 2 h (AID 1155).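 Note: lysis reports solute entry through the parasite surface anion channel PSAC; channel blockers reduce lysis of infected cells.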 The note with it: P. falciparum Indochina infected erythrocytes, osmotic lysis OD700; higher = more signal, called active from +8 up or from −8 down.
Test [15] in a line: osmotic lysis modulators in infected erythrocytes, primary screen, PSAC antagonist project, cell-based, P. falciparum Indochina, OD700, 3 h (AID 1156). The note with it: higher = more signal, called active from +8 up or from −8 down.
A short description of test [16]: PSAC antagonists in infected red cells, primary screen, cell-based, P. falciparum Indochina, OD700, 18 h (AID 1157). The note with it: P. falciparum Indochina infected erythrocytes, osmotic lysis OD700, 18 h; higher = more signal, called active from +8 up or from −8 down.
A short description of test [17]: modulators of S6 phosphorylation in cells, primary screen, cell-based, A549, cytoblot, luminescence, serum-stimulated (AID 1158).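 Note: serum-stimulated A549 lung adenocarcinoma cells; signal is phosphorylated S6 detected by cytoblot immunostaining with HRP secondary.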 Conditions: A549 phospho-S6 cytoblot, 5 h, higher = more signal.
Test [18] concerns the target NADPH oxidase 2 (Homo sapiens) (UniProt P04839). Description: NOX2-dependent H2O2 signal modulators, primary screen, NOX inhibitor project, cell-based, HEK293-NOX2, PMA-stimulated, Amplex Red fluorescence (AID 1159). Note: test concentration not given here. Conditions: 45 min, higher = more signal, called active from +8 up or from −8 down.
In test [19] the target is NADPH oxidase 4 (Homo sapiens) (UniProt Q9NPH5). Description: NOX4-dependent H2O2 signal modulators, primary screen, NOX inhibitor project, cell-based, HEK293-NOX4, tetracycline-induced, Amplex Red fluorescence (AID 1160). Conditions: 45 min, higher = more signal, called active from +8 up or from −8 down.
Sequence of NADPH oxidase 4 (Homo sapiens) (Q9NPH5 whole entry, looked up): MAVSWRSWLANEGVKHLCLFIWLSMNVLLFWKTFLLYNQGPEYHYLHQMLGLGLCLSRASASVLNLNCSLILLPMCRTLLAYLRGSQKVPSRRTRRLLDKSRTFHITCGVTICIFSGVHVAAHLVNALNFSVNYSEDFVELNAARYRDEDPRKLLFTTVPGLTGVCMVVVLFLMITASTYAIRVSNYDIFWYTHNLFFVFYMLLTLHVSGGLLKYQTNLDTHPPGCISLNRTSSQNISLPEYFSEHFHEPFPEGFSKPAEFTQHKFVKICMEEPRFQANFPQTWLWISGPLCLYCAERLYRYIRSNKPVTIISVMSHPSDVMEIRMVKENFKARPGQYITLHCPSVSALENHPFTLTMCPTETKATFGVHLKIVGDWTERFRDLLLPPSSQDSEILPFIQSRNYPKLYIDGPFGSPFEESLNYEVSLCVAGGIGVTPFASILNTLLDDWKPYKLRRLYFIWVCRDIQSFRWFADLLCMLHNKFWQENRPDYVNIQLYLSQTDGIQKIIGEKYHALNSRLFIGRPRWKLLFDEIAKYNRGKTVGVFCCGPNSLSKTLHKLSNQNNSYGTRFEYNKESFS
Test [20] concerns the target NADPH oxidase 5 (Homo sapiens) (UniProt Q96PH1). The test can be described thus: NOX5-dependent H2O2 signal modulators, primary screen, NOX inhibitor project, cell-based, HEK293-NOX5, Amplex Red fluorescence (AID 1161). Conditions: HEK293-NOX5, ionomycin, 45 min, higher = more signal.

SMILES strings stand for the structures. Calls of active or inactive are those of the source. Unless noted, the rule behind the calls is not given here.

Sequence of NADPH oxidase 2 (Homo sapiens) (P04839 whole entry, looked up): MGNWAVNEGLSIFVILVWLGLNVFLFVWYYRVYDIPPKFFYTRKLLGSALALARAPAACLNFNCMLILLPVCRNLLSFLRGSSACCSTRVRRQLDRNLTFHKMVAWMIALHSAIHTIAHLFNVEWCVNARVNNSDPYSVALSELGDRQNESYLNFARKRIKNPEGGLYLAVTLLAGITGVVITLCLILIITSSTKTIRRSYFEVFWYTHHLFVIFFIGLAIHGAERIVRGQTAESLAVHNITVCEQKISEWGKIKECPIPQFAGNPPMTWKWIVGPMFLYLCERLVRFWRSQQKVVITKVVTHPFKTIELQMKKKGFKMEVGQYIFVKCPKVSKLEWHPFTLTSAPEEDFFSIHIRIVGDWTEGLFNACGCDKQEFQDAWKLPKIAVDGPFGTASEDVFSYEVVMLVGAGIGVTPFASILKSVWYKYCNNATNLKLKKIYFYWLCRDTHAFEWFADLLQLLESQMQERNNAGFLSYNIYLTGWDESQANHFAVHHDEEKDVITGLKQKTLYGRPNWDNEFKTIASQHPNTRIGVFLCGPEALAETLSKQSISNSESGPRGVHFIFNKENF
Sequence of NADPH oxidase 5 (Homo sapiens) (Q96PH1 whole entry, looked up): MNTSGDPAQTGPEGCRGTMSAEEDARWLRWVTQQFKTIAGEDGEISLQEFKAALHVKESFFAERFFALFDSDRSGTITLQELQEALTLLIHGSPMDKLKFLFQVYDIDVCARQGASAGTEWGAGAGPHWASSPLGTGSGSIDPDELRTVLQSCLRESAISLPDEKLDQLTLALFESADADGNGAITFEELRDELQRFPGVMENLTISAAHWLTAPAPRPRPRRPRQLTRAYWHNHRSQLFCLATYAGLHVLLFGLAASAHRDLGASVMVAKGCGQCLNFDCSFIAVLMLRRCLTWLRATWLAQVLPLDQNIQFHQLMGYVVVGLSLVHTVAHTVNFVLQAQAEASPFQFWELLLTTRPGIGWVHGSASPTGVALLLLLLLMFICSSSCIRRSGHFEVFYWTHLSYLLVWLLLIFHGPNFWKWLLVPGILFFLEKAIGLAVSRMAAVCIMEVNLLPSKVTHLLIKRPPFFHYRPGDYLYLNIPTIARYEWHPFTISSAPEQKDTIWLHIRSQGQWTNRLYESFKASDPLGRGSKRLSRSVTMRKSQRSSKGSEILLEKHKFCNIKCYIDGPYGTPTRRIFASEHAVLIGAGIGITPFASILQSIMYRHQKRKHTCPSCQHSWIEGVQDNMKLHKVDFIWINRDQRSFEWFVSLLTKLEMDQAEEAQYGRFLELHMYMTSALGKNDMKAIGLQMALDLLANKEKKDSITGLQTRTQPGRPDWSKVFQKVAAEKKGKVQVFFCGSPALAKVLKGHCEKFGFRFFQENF

For `C=CCC(OC(C)=O)[C@@H]1[C@@H](N(Cc2ccc(-c3ccccc3)cc2)C(=O)Cc2ccc(F)cc2)c2cc(OCCCO)ccc2N1C(=O)Cc1ccc(OC)cc1` (stereo not given in full), the composite z-score in test [1] is 0.205; in test [6] it was 0.586; in [7] it was -0.128; in the test with Torsin-1A (Homo sapiens) [8], 0.106; with Torsin-1A (Homo sapiens) [9], -0.751; in test [10], 0.164. Besides, the composite z-score in test [12] amounted to 0.106. Also, the z-score is 0.145 (inactive) in test [2]; 0.729 (inactive) in test [3]; 1.25 (inactive) in [4]; 1.1 (inactive) in test [5]; 0.246 (inactive) in test [11]; 3.94 (inactive) in test [13]. Further, the z-score in [14] was 0.477 (inactive); in [15] it was -0.407 (inactive); in [16], 0.259 (inactive); in test [17], -0.152; in [18] it was 0.0982 (inactive); in test [19], 0.675 (inactive). The z-score in [20] came out at 1.67.
As to `C=CCC(OC(C)=O)[C@@H]1[C@@H](N(Cc2cc3ccccc3o2)C(=O)Cc2ccc(F)cc2)c2cc(OCCCO)ccc2N1C(=O)c1ccc2ccccc2c1` (stereo not given in full), the composite z-score in test [1] was 0.117; in test [6], 0.0943; in test [7], -0.176; with Torsin-1A (Homo sapiens) [8], -0.312; in the test with Torsin-1A (Homo sapiens) [9] it was 0.237; in test [10], 0.697. Moreover, the composite z-score in test [12] turned out to be 0.106. In addition, the z-score in [2] was -0.008 (inactive); in [3], 0.101 (inactive); in [4], 2.6 (inactive); in [5], 0.86 (inactive); in test [11] it was -0.959 (inactive); in [13], 1.18 (inactive). In addition, the z-score in test [14] is 0.305 (inactive); in test [15], -0.97 (inactive); in test [16], 0.112 (inactive); in test [17] it was -0.448; in [18], 0.512 (inactive); in [19] it was 0.957 (inactive). In addition, in test [20], the z-score turned out to be 2.34.
Consider `C=CC[C@@]1(C(=O)N2CCOCC2)N=C(c2ccc(OCCCO)cc2)O[C@@H]1c1ccccc1CN=[N+]=[N-]`, for which the composite z-score in test [1] was determined as 0.935; in test [6], 1.28; in [7] it was 0.305; with Torsin-1A (Homo sapiens) [8], 0.495; with Torsin-1A (Homo sapiens) [9], 1.46; in test [10] it was 0.0134. In addition, the composite z-score in test [12] was determined as 0.789. The z-score is -2.2 (inactive) in [2]; 0.887 (inactive) in [3]; 0.204 (inactive) in [4]; -0.818 (inactive) in test [5]; -0.124 (inactive) in test [11]; 21.5 (active) in test [13]. Also, the z-score in test [14] was 4.83 (inactive); in test [15], 1.61 (inactive); in [16], 0.986 (inactive); in test [17] it was 0.36; in test [18], -0.305 (inactive); in test [19], 0.645 (inactive). Moreover, the z-score in test [20] was -1.07.
As to `COCCOC(=O)N1C(=O)[C@@]2(c3cc(C#Cc4ccc(OC)cc4)ccc31)[C@H](c1ccccc1OCCO)N1[C@H](c3ccccc3)[C@H](c3ccccc3)OC(=O)[C@H]1[C@@H]2C(=O)N1CCCCCCC1`, the composite z-score in test [1] worked out at 1.28; in test [6], 2.64; in test [7] it was 1.56; with Torsin-1A (Homo sapiens) [8], 2.72; in the test with Torsin-1A (Homo sapiens) [9] it was 2.09; in test [10], 2.04. This molecule also registered a composite z-score in test [12] of 2.81. Besides, the z-score in test [2] is -4.35 (inactive); in test [3], -2.23 (inactive); in [4], -1.42 (inactive); in test [5], -0.693 (inactive); in test [11] it was 2.97 (inactive); in [13] it was 0.999 (inactive). In addition, the z-score in [14] was 0.57 (inactive); in test [15], 0.338 (inactive); in test [16], -0.122 (inactive); in test [17], 1.99; in [18], -0.126 (inactive); in test [19], 0.201 (inactive). Besides, the z-score in test [20] amounted to 1.19.
